Results filed as inconclusive are left out. A call without a number means that no potency is given here. Calls of active or inactive are those of the source. Calls come from the whole dose curve; as a rule, active = well fitted curve in the direction sought with a large enough effect; inconclusive = small, poorly fitted or top-dose-only effect, or another doubt; inactive = no such curve, though single readings can be large; an effect the other way counts as inactive or inconclusive.
How the values were obtained:
MKL-1 = test: qHTS assay to identify novel small-molecules to repurpose for Merkel cell carcinoma treatment (AID 1296009); conditions: MCC and control cell lines, CellTiter-Glo viability, 72 h; series mostly up to 46 µM; note: nearly all actives have a fitted effect of over 60% in size
How it was run: (§1)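 72 hr, 37 degree celsius; NPC 8-pt / MIPE 11-pt dose response; compound pinned in DMSO; CellTiter-Glo, 10 min RT, luminescence; normalized to no-cell and DMSO controls.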

UISO = test: as above; conditions: MCC and control cell lines, CellTiter-Glo viability, 72 h; series mostly up to 46 µM
How it was run: as §1

WaGa = test: as above; conditions: MCC and control cell lines, CellTiter-Glo viability, 72 h; series mostly up to 46 µM
How it was run: as §1

C33A = test: Primary qHTS to identify gynecologic anti-cancer compounds using libraries of approved drugs and bioactive compounds (AID 1345084); conditions: Gynecologic cancer cell panel viability, ATPlite luminescence, 48 h; series mostly up to 57.5 µM; note: nearly all actives have a fitted effect of over 55% in size
How it was run: (§2)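 Five-concentration response, 48 h; readout is ATP-driven luciferase luminescence.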

CASKI = test: as above; conditions: Gynecologic cancer cell panel viability, ATPlite luminescence, 48 h; series mostly up to 57.5 µM
How it was run: as §2

Es-2 = test: as above; conditions: Gynecologic cancer cell panel viability, ATPlite luminescence, 48 h; series mostly up to 57.5 µM
How it was run: as §2

HeLa = test: as above; conditions: Gynecologic cancer cell panel viability, ATPlite luminescence, 48 h; series mostly up to 57.5 µM
How it was run: as §2

MKL-2 = test: qHTS assay to identify novel small-molecules to repurpose for Merkel cell carcinoma treatment (AID 1296009); conditions: MCC and control cell lines, CellTiter-Glo viability, 72 h; series mostly up to 46 µM; note: nearly all actives have a fitted effect of over 60% in size
How it was run: as §1

CAOV3 = test: Primary qHTS to identify gynecologic anti-cancer compounds using libraries of approved drugs and bioactive compounds (AID 1345084); conditions: Gynecologic cancer cell panel viability, ATPlite luminescence, 48 h; series mostly up to 57.5 µM; note: nearly all actives have a fitted effect of over 55% in size
How it was run: as §2

NIH3T3 = test: qHTS assay to identify novel small-molecules to repurpose for Merkel cell carcinoma treatment (AID 1296009); conditions: MCC and control cell lines, CellTiter-Glo viability, 72 h; at 44.8 µM (top of the series); note: nearly all actives have a fitted effect of over 60% in size
How it was run: as §1
Potency is the fitted concentration of half-maximal effect.

Structure (SMILES) | Potency (MKL-1) | Potency (UISO) | Potency (WaGa) | Potency (C33A) | Potency (CASKI) | Potency (Es-2) | Potency (HeLa) | Potency (MKL-2) | Potency (CAOV3) | outcome (NIH3T3)
NCCNC(=O)c1ccc(Cl)cn1 | inactive | inactive | inactive | inactive | inactive | inactive | inactive | – | – | –
C/C=C/c1ccc(O)c(OC)c1 | inactive | inactive | inactive | inactive | inactive | inactive | inactive | – | – | –
CC(=O)Nc1ccc(S(=O)(=O)Nc2ccc([N+](=O)[O-])cc2)cc1 | inactive | inactive | – | inactive | inactive | inactive | inactive | inactive | – | –
CCN(CC)CCNc1ccc(CO)c2sc3ccccc3c(=O)c12 | 10.6 µM (active) | 5.96 µM (active) | – | – | – | – | inactive | 3.35 µM (active) | 22.4 µM (active) | –
O=C(Nc1ccccc1)OCC(CN1CCCCC1)OC(=O)Nc1ccccc1 (stereo unspecified) | inactive | – | inactive | inactive | inactive | inactive | inactive | inactive | – | –
C#C[C@]1(O)CC[C@H]2[C@@H]3[C@H](C)CC4=C(CCC(=O)C4)[C@H]3CC[C@@]21C | inactive | inactive | 18.8 µM (active) | inactive | inactive | inactive | inactive | – | inactive | –
O=C(c1ccc(F)cc1)C1CCN(CCn2c(=S)[nH]c3ccccc3c2=O)CC1 | inactive | – | – | inactive | inactive | inactive | inactive | inactive | – | –
C#C[C@]1(O)CC[C@H]2[C@@H]3CCc4cc(OC)ccc4[C@H]3CC[C@@]21C | inactive | inactive | inactive | inactive | inactive | inactive | inactive | – | inactive | –
CCCCN=C(N)N=C(N)N | inactive | inactive | – | inactive | inactive | inactive | inactive | inactive | – | –
C[N+]1(CC2COC(c3ccccc3)(C3CCCCC3)O2)CCCCC1 (stereo unspecified) | 10.6 µM (active) | – | 18.8 µM (active) | inactive | inactive | inactive | inactive | 5.96 µM (active) | inactive | –
Cc1cc(NS(=O)(=O)c2ccc(N)cc2)nc(C)n1 | inactive | – | inactive | inactive | inactive | inactive | inactive | inactive | inactive | –
Oc1ccc(Cl)cc1Cc1cc(Cl)ccc1O | 23.7 µM (active) | – | – | – | inactive | inactive | inactive | 11.9 µM (active) | – | –
NC(=O)n1c(O)c(C(=O)c2cccs2)c2cc(Cl)ccc21 | inactive | – | – | inactive | inactive | inactive | – | inactive | inactive | –
CCOc1ccccc1C(N)=O | – | – | – | – | – | – | – | – | – | inactive
Cc1c[nH]c2ccccc12 | – | – | – | – | – | – | – | – | – | inactive

From PubChem BioAssay (NCATS)
